The assay has as its target T1, GST-Nv-NF-kB (Ser allele) (Nematostella vectensis, UniProt A7UNT2 2-411).
T1 sequence: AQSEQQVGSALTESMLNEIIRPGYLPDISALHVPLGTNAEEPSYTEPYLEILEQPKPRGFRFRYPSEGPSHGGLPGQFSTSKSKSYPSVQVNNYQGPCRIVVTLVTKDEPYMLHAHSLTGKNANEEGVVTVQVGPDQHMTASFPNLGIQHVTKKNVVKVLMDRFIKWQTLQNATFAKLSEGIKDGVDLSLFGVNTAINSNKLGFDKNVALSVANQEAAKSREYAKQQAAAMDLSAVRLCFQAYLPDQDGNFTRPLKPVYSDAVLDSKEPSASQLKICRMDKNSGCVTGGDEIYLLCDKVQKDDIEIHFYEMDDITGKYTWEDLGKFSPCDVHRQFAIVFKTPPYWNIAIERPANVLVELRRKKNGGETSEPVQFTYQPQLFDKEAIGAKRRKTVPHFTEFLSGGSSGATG
In words: protein-binding microarray (PBM); PBM: ~300 nM protein, 6 mM HEPES pH 7.8, 80 mM KCl, 0.5 mM EDTA, 0.5 mM EGTA, 6% glycerol, 35 ng/ul poly-dIdC, 1% milk, 1 h, room temperature; Ap Aiptasia and Nv Nematostella (sea anemones) / Co Capsaspora / Aq Amphimedon (sponge) / Dm Drosophila / Hu human; RHD is the Rel homology domain; high values mean tight binding. The following applies: dsDNA, one strand shown.
Consider “CCGATTAACATCAGGGAAACTTATGATGTTAATCGGGTCTTGATTCGCTTGACGCTGCTG”, for which the binding signal amounted to 6.07 z-score.

For “CCGATTAACATCACCGAACCCCCTGATGTTAATCGGGTCTTGATTCGCTTGACGCTGCTG”, the binding signal worked out at 5.24 z-score.

“CCGATTAACATCAGGGCTCCCCCTGATGTTAATCGGGTCTTGATTCGCTTGACGCTGCTG” displayed a binding signal of 5.09 z-score.

The sequence “CCGATTAACATCAAAAAATCTCCTGATGTTAATCGGGTCTTGATTCGCTTGACGCTGCTG” yielded a binding signal of 1.5 z-score.

“CCGATTAACATCAAGGGACTTCCTGATGTTAATCGGGTCTTGATTCGCTTGACGCTGCTG” yielded a binding signal of 5.97 z-score.

As to “CCGATTAACATCAAAATTCCCGATGATGTTAATCGGGTCTTGATTCGCTTGACGCTGCTG”, the binding signal came out at 4.77 z-score.

As to “CCGATTAACATCAATCCCCCCCGTGATGTTAATCGGGTCTTGATTCGCTTGACGCTGCTG”, the binding signal was determined as 4.97 z-score.

As to “CCGATTAACATCAGAAACCCCCATGATGTTAATCGGGTCTTGATTCGCTTGACGCTGCTG”, the binding signal came out at 6.17 z-score.

Sequence “CCGATTAACATCAAAATTCCCGTTGATGTTAATCGGGTCTTGATTCGCTTGACGCTGCTG” yielded a binding signal of 6.44 z-score.

Take “CCGATTAACATCAGGAGTCCCCCTGATGTTAATCGGGTCTTGATTCGCTTGACGCTGCTG”: the binding signal stood at 5.14 z-score.

For the sequence “CCGATTAACATCATGGTACTTGTTGATGTTAATCGGGTCTTGATTCGCTTGACGCTGCTG”, the binding signal was found to be 1.85 z-score.

“CCGATTAACATCAGGAGATCCCCTGATGTTAATCGGGTCTTGATTCGCTTGACGCTGCTG” returned a binding signal of 6.55 z-score.

Regarding “CCGATTAACATCAAACCCCCCCCTGATGTTAATCGGGTCTTGATTCGCTTGACGCTGCTG”, the binding signal was found to be 5.04 z-score.

“CCGATTAACATCAAGGGGGGGATTGATGTTAATCGGGTCTTGATTCGCTTGACGCTGCTG” returned a binding signal of 6.32 z-score.

In turn, “CCGATTAACATCAACAACCCCCCTGATGTTAATCGGGTCTTGATTCGCTTGACGCTGCTG” yielded a binding signal of 5.06 z-score.

“CCGATTAACATCAAAACACCCCTTGATGTTAATCGGGTCTTGATTCGCTTGACGCTGCTG” registered a binding signal of 2.64 z-score.

With “CCGATTAACATCACATACCTACCTGATGTTAATCGGGTCTTGATTCGCTTGACGCTGCTG”, the binding signal stood at 1.21 z-score.

In turn, “CCGATTAACATCAGAAATTACCCTGATGTTAATCGGGTCTTGATTCGCTTGACGCTGCTG” had a binding signal of 5.41 z-score.

Turning to “CCGATTAACATCAAGGGGGGGAGTGATGTTAATCGGGTCTTGATTCGCTTGACGCTGCTG”, the binding signal turned out to be 4.08 z-score.

As to “CCGATTAACATCAGGGGCTTCCATGATGTTAATCGGGTCTTGATTCGCTTGACGCTGCTG”, the binding signal was found to be 3.55 z-score.

Turning to “CCGATTAACATCACAAATACCCCTGATGTTAATCGGGTCTTGATTCGCTTGACGCTGCTG”, the binding signal came to 4.74 z-score.

“CCGATTAACATCAGAGATCCCCCTGATGTTAATCGGGTCTTGATTCGCTTGACGCTGCTG”: the binding signal was found to be 6.44 z-score.

For the sequence “CCGATTAACATCAGGGGGAGTCATGATGTTAATCGGGTCTTGATTCGCTTGACGCTGCTG”, the binding signal was found to be 5.02 z-score.

Turning to “CCGATTAACATCACGGGGGGGGCTGATGTTAATCGGGTCTTGATTCGCTTGACGCTGCTG”, the binding signal is 2.3 z-score.

Sequence “CCGATTAACATCATAAAAAAAAATGATGTTAATCGGGTCTTGATTCGCTTGACGCTGCTG” returned a binding signal of 1.09 z-score.

(Values after paper PMC5700166.)
